Assay results published in PubChem BioAssay AID2653 (National Center for Advancing Translational Sciences (NCATS), 2010).
Results filed as inconclusive are left out. A number with no mark means an inactive call. Calls come from the whole dose curve; as a rule, active = well fitted curve in the direction sought with a large enough effect; inconclusive = small, poorly fitted or top-dose-only effect, or another doubt; inactive = no such curve, though single readings can be large or run the other way.

Test: Secondary Assay for Activators of Human Pyruvate Kinase M2 isoform - Cell Titer Glo Cytotoxicity for Probe SAR; note: % of control where 0% means no effect
Details: HeLa viability, CellTiter-Glo ATP luminescence, 24 h; series mostly up to 58.2 µM; activity change, negative = cytotoxicity: at the top concentration
Summary of the method: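 HeLa cells, 500 per well, plated 24 h then exposed to compound 24 h at 37 C. Total ATP by CellTiter-Glo luminescence after 10 min at room temperature; doxorubicin control.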

Which “activity change, negative = cytotoxicity” value does the source give for `Cc1ccc(N[S+](=O)([O-])c2cc3c(cc2CCc2ccccc2)NC(=O)CO3)cc1C` here?
The value was -10.3%.

With `CC(=O)Nc1ccc(S(=O)(=O)Nc2ccc(C)c(C)c2)cc1` as the compound, how does the “activity change, negative = cytotoxicity” value read?
Its value is -3.49%.

With `O=C1c2ccccc2C(=O)N1c1nccs1` as the compound, how does the “activity change, negative = cytotoxicity” value read?
Its value is -15.3%.

For `O=C1c2ccccc2C(=O)N1c1cccc2ncccc12`, which “activity change, negative = cytotoxicity” value is on record?
The value was -7.26%.

For `O=C1CCc2cc(S(=O)(=O)Nc3cccc(Cl)c3)ccc2N1`, which “activity change, negative = cytotoxicity” value is on record?
Its value is -11.9%.

For `O=C1CCc2cc(S(=O)(=O)Nc3cccc(Br)c3)ccc2N1`, which “activity change, negative = cytotoxicity” value is on record?
Its value is -2.99%.

With `O=C1c2ccccc2C(=O)N1Cc1ccccn1` as the compound, how does the “activity change, negative = cytotoxicity” value read?
The value was -8.82%.

With `O=C1CCc2cc(S(=O)(=O)Nc3ccccc3F)ccc2N1` as the compound, how does the “activity change, negative = cytotoxicity” value read?
The value was -28.6%.

For `O=C1c2ccccc2C(=O)N1C1CCCCC1`, which “activity change, negative = cytotoxicity” value is on record?
Its value is -17.4%.

With `O=C1CCc2cc(S(=O)(=O)Nc3ccccn3)ccc2N1` as the compound, how does the “activity change, negative = cytotoxicity” value read?
The value was -2.99%.

Which “activity change, negative = cytotoxicity” value does the source give for `CNc1cccc(S(=O)(=O)N2CCCN(S(=O)(=O)c3ccc4c(c3)OCCO4)CC2)c1` here?
Its value is -19.6%.

Which “activity change, negative = cytotoxicity” value does the source give for `Cc1ccc(Nc2c(-c3ccc(C)o3)nc3cccc(C)n23)cc1` here?
Its value is -28.8%.

For `O=C1c2ccccc2C(=O)N1c1cccc2cccnc12`, which “activity change, negative = cytotoxicity” value is on record?
Its value is -23.4%.
